MARV entry inh: Marburg virus entry inhibition; Marburg virus pseudotyped entry inhibition, cell reporter; Potency, µM (highest dose often 37.8 µM), hits mostly inhibitors; hit rate 1.8% among 300,000; calls by dose curve; tested in HEK293 cells
FMDV inh: blocks foot and mouth disease virus. FMDV antiviral cell-based qHTS. Potency, µM (titrated, usually from 57.9 µM), most hits filed as inhibitors. hit rate 1.2% among 410,000. AID 1159524; calls by dose curve; tested in HEK293T cells; further: read-out not given here; nearly all actives have a fitted effect of over 45% in size
HCMV inh: human cytomegalovirus inhibition; HFF cells, HCMV-luciferase reporter, 72 h; active compounds read low; activity change, negative = inhibition, % at 57.5 µM; hit rate 4.5% among 410,000; AID 1259415; in the data active means activity change below about -60%; inconclusive means no clear call, values can overlap the other calls; inactive means above about -39%
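HFF cells seeded 16 h at 37C, treated with compounds, infected with luciferase-reporter HCMV at MOI 1 PFU/cell; luciferase read at 72 h post infection, normalized to buffer-only and Salinomycin controls.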
Lassa entry inh: inhibitors of Lassa virus binding or cell entry | Lassa virus pseudotype entry inhibition, cell reporter | Potency, µM (doses to about 37.9 µM), most hits filed as inhibitors | hit rate 1.2% among 300,000 | AID 540256; calls by dose curve; tested in HEK293 cells; further: nearly all actives have a fitted effect of over 50% in size
HCV inhibitor: blocks hepatitis C virus | Huh7.5.1 HCVcc-Cre infection, luciferase reporter, 44 h | Potency, µM (series often up to 41.8 µM), usual class: inhibitors | hit rate 3.4% among 340,000; active means well fitted inhibition curve with a large enough effect; inconclusive means small, poorly fitted or top-dose-only effect, or another doubt; inactive means no such curve, though single readings can be large or run the other way
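A cell-based infection assay in which seeded cells (1,000 per well) receive test compound after 4 h, are inoculated with HCVcc-Cre at approximately 0.5 moi, and are incubated 44 h before luminescence detection.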
Large screens that a line does not name were inactive. Hits are enriched below; roughly 7.9% of the tested compounds scored in any of these assays.

CCOC(=O)c1c(NC(=O)Cn2nnc3ccccc32)sc2c1CCC(C)C2 (stereo not drawn)	MARV entry inh inconclusive, HCV inhibitor 1.6µM
COc1cc2c(c(OC)c1OC)-c1ccc(SC)c(=O)cc1C(NC=O)CC2 (stereo not drawn)	MARV entry inh inconclusive, HCMV inh -97.5
Cc1ccccc1Cn1nc(C)c(NC(=O)c2sc3ccccc3c2Cl)c1C	MARV entry inh inconclusive, FMDV inh 31.6µM, HCV inhibitor 31.6µM
CC(C)(C)c1ccc(C(=O)NNc2ncnc3c2cnn3-c2ccccc2)cc1	HCMV inh -73.0, Lassa entry inh inconclusive (no result: MARV entry inh, HCV inhibitor)
CCC(C)CCN1C(N(C)C)=NC[C@@H]1Cc1ccccc1 (stereo partly drawn)	HCMV inh -67 (no result: MARV entry inh, Lassa entry inh)
Cc1nc2c(O)c3c(c(O)c2nc1C)C1C=CC3CC1	MARV entry inh inconclusive, FMDV inh 7.08µM, Lassa entry inh inconclusive, HCV inhibitor 7.94µM
O=C(O)c1cccc(N/N=C/c2sc(N3CCOCC3)nc2-c2ccccc2)c1	MARV entry inh inconclusive
Cc1c(C(=O)Nc2ccccc2)cnn1-c1ccccc1	MARV entry inh inconclusive, Lassa entry inh inconclusive
CC1=CC(C)CC(C)OC(=O)CC(c2ccc(O)cc2)NC(=O)C(Cc2c(Br)[nH]c3ccccc23)N(C)C(=O)C(C)NC(=O)C(C)C1 (stereo not drawn)	MARV entry inh 0.316µM, HCMV inh -97.7, Lassa entry inh 0.398µM, HCV inhibitor inconclusive
CCCCN(C)c1c(C)nc2ccc(C(=O)NCc3cccs3)cn12	none (no result: MARV entry inh, Lassa entry inh, HCV inhibitor)
COc1ccc(C(C(=O)NC2CCCCC2)N(C(=O)CCl)c2cccc(Cl)c2)cc1 (stereo not drawn)	MARV entry inh inconclusive, FMDV inh 25µM, HCMV inh -99, Lassa entry inh 3.5µM, HCV inhibitor 1.6µM
Cc1cc(=O)nc2c3ccccc3n(CC(=O)NCCCN3CCCC3=O)n12	none
Cc1ccc(C(=O)Nc2ncc(Cc3ccc(F)cc3)s2)o1	MARV entry inh inconclusive, Lassa entry inh inconclusive
O=C(OCCN1C(=O)c2cccc3c(N4CCOCC4)ccc(c23)C1=O)c1ccc(Cl)cc1Cl	MARV entry inh inconclusive, FMDV inh 15.8µM, Lassa entry inh inconclusive, HCV inhibitor inconclusive
O=C(NCCOc1ccccc1Cl)c1cccc2c1C(=O)c1ccc(Cl)cc1S2(=O)=O	none (no result: MARV entry inh, Lassa entry inh)
COc1ccc(-n2c(=O)c(-c3cn(C)c4ccccc34)nc3cncnc32)cc1	none (no result: MARV entry inh, HCMV inh, Lassa entry inh, HCV inhibitor)
COC(=O)c1ccc(CN2C(=O)[C@@]3(CC(C)=CC[C@@H](COc4ccccc4)O3)c3ccccc32)cc1	none (no result: FMDV inh, HCMV inh, Lassa entry inh, HCV inhibitor)
COc1ccc2c3c(n(C)c2c1)[C@H](CO)N(C(=O)Cc1ccccc1)CC31CCN(C(=O)Cc2ccccc2)CC1	none (no result: MARV entry inh, FMDV inh, Lassa entry inh, HCV inhibitor)
CCCC1=Nc2cc(C(=O)NCCCOC(C)C)ccc2Sc2ccccc21	MARV entry inh inconclusive, HCMV inh inconclusive, Lassa entry inh 6.5µM, HCV inhibitor inconclusive
Cc1ccc(S(=O)(=O)N2CCCCC2)cc1C(=O)NCCC1=CCCCC1	MARV entry inh inconclusive, Lassa entry inh inconclusive, HCV inhibitor inconclusive
CCOC(=O)CSc1nc2c(sc(=S)n2-c2ccccc2OC)c(=O)n1Cc1ccco1	HCV inhibitor 2.8µM
Cc1cccc(NC(=O)COC(=O)c2ccc(S(=O)(=O)N3CCCCCC3)cc2)c1	HCMV inh -99.2
COc1ccc(OC)c(Nc2nc(-c3ccccc3O)nc3ccccc23)c1	HCV inhibitor inconclusive
CSc1ccccc1NC(=O)CCS(=O)(=O)c1nc(-c2ccc3c(c2)OCO3)cc(C(F)(F)F)n1	MARV entry inh inconclusive, FMDV inh inconclusive (no result: HCV inhibitor)
O=[N+]([O-])c1ccc(Sc2cccc3cccnc23)c2cccnc12	MARV entry inh inconclusive, FMDV inh inconclusive, HCMV inh -101, Lassa entry inh inconclusive, HCV inhibitor 10µM
Cn1c(Cl)nc2c1c(=O)n(Cc1cccc(Br)c1)c(=O)n2C	HCV inhibitor 12.6µM
COc1ccc(C(C(=O)NC2CCCCC2)N(C(=O)CCl)c2ccc(OC)cc2)cc1 (stereo not drawn)	FMDV inh 8.9µM, HCV inhibitor 1µM (no result: HCMV inh)
N=c1n(Cc2ccc(Cl)cc2)c2ccccc2n1CC(O)COc1ccccc1 (stereo not drawn)	MARV entry inh inconclusive, FMDV inh inconclusive, HCMV inh -102.4, Lassa entry inh inconclusive, HCV inhibitor 12.6µM
NS(=O)(=O)c1ccc(CCNC(=S)Nc2ccccc2)cc1	HCV inhibitor inconclusive
CCC[C@H]1[C@@H](NC(=O)Nc2ccccc2)CC[C@@]23CCCN2C(=O)CCC[C@@H]13	none (no result: MARV entry inh, FMDV inh, Lassa entry inh, HCV inhibitor)
CCc1ccc(CNC(=O)CCc2c(C)nn(-c3ccc(N4CCCC4)nn3)c2C)cc1	none (no result: MARV entry inh, HCV inhibitor)
C[C@@H]1CN(Cc2ccc3c(c2)CN(Cc2cccn2-c2cccnc2)CCO3)C[C@H](C)O1	none (no result: MARV entry inh, HCMV inh, Lassa entry inh, HCV inhibitor)
Cc1ccc(S(=O)(=O)c2nc(-c3ccccc3Br)oc2N(C)C)cc1	Lassa entry inh inconclusive, HCV inhibitor inconclusive
COc1ccccc1Nc1nc(-c2ccccc2)nc2ccccc12	HCMV inh inconclusive, HCV inhibitor 10µM (no result: MARV entry inh, Lassa entry inh)
O=C(NN=C1C[C@@H](O)[C@H](O)[C@H]2[C@@H]3C(=O)N(Cc4ccc5c(c4)OCO5)C(=O)[C@@H]3CC[C@H]12)OCc1ccccc1	Lassa entry inh inconclusive (no result: FMDV inh, HCMV inh, HCV inhibitor)
CCCn1c(=O)[nH]c(=O)c2c1nc(-c1cc([N+](=O)[O-])ccc1Cl)n2CCOC	MARV entry inh inconclusive
COc1cccc(C(=O)N2CCN(C(=O)COc3ccc4ccccc4c3)CC2)c1	FMDV inh inconclusive, HCV inhibitor inconclusive (no result: Lassa entry inh)
C=C1C(=O)[C@]23C[C@H]1CCC2[C@@]1(C)C(C[C@@H]3O)[C@](C)(C(=O)O)C[C@H](O)[C@@H]1O (stereo partly drawn)	none (no result: MARV entry inh, Lassa entry inh, HCV inhibitor)
COCc1cc(C)nc(SCC(=O)Nc2ccc3c(c2)OCO3)c1C#N	HCV inhibitor 11µM
COc1cccc(N2CCN(C(=O)c3cccc(-n4c(C)nc5cccnc54)c3)CC2)c1	FMDV inh 28µM (no result: MARV entry inh, HCV inhibitor)
Cc1nn(-c2ccccc2)c2sc(C(=O)N3CCCCC3)cc12	MARV entry inh inconclusive, Lassa entry inh inconclusive, HCV inhibitor inconclusive (no result: HCMV inh)
C#CCCCO/N=C1\C[C@@H](O)[C@@H](O)[C@@H]2[C@@H]3C(=O)N(c4ccc(F)cc4F)C(=O)[C@@H]3CC[C@H]12	none (no result: FMDV inh, HCMV inh, Lassa entry inh, HCV inhibitor)
Cc1cc(OCc2cc(C(=O)N(Cc3nccn3C)C(C)C)no2)cc(C)c1Cl	MARV entry inh inconclusive, HCV inhibitor 11µM
O=C1CC(C(=O)N2CCc3ccccc32)CN1c1ccc(F)cc1 (stereo not drawn)	MARV entry inh inconclusive
Cc1occc1C(=O)NNC(=S)NCc1ccc(Cl)cc1	FMDV inh inconclusive, HCMV inh -69 (no result: MARV entry inh, Lassa entry inh)
CN(Cc1ccc2c(c1)CN(C(=O)c1cccc(N(C)C)c1)CCO2)Cc1cc(C2CC2)n[nH]1	none (no result: MARV entry inh, HCMV inh, Lassa entry inh, HCV inhibitor)
CC(C)(CO)NCc1cccc(OCc2ccc(Cl)cc2)c1	MARV entry inh inconclusive, HCMV inh inconclusive, Lassa entry inh inconclusive, HCV inhibitor inconclusive
CCOC(=O)c1ccc(NC(=O)C2CCN(C(=O)c3ccc(OC)c(OC)c3)CC2)cc1	MARV entry inh inconclusive, FMDV inh inconclusive, Lassa entry inh inconclusive, HCV inhibitor 10µM
CC(=O)Nc1cccc(-c2csc(Nc3cc(C)ccn3)n2)c1	MARV entry inh inconclusive, HCV inhibitor inconclusive (no result: FMDV inh)
CCOC(=O)c1c(-c2ccc(-c3ccccc3)cc2)csc1NC(=O)CCN1CCOCC1	MARV entry inh inconclusive, Lassa entry inh 10µM, HCV inhibitor inconclusive
COc1ccc2nc(SCC(=O)N3CC(=O)Nc4ccccc43)c(C#N)cc2c1	MARV entry inh inconclusive, HCMV inh -100, Lassa entry inh inconclusive, HCV inhibitor inconclusive
O=C1C(NS(=O)(=O)c2ccc(Br)cc2)=C(N2CCCCC2)C(=O)c2ccccc21	HCV inhibitor inconclusive (no result: MARV entry inh, Lassa entry inh)

Screening results deposited in PubChem by National Center for Advancing Translational Sciences (NCATS).
